# According to publication PMC8384837, “Expanding the binding specificity for RNA recognition by a PUF domain”:
# Key:
# Assay in all cases: yeast three-hybrid, YBZ-1, SC-Leu-His + 0.5 mM 3-AT, 4 days
# Conditions in all cases: tags: N-Gal4 AD-HA kept; label: inside an RPR1-promoter hybrid RNA with tandem MS2 sites; ssRNA
# [1] = target: PUM1 PUF domain R3-RVK (Homo sapiens, UniProt Q14671 828-1176, C935R;R936V;Q939K)
# Procedure, shortened: (§1)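 Sequencing with Illumina followed PCR amplification of the repeat regions from transformants grown four days on SC-Leu (input) or SC-Leu-His + 0.5 mM 3-AT (selection). The transformants were strain YBZ-1 with a LexA–MS2 coat fusion and a HIS3 reporter, carrying Pumilio-1 PUF domain libraries and matching RNA elements. The interaction score is the log change in variant frequency from input to selection, computed in log2 with a pseudocount of 1 for absent variants.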
# [2] = target: PUM1 PUF domain R3-PRQ (Homo sapiens, UniProt Q14671 828-1176, C935P)
# Sequence of PUM1 PUF domain R3-PRQ (Q14671 828-1176 C935P): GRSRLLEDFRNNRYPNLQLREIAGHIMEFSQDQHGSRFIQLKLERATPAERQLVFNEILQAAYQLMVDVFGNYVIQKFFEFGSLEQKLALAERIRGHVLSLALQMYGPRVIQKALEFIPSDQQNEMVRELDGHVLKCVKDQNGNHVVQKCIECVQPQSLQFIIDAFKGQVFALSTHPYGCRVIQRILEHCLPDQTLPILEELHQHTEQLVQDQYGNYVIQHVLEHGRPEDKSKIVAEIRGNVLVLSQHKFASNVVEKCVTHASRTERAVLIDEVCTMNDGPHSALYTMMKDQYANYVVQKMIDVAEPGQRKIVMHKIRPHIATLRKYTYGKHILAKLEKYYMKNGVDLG
# Procedure, shortened: as §1
# [3] = target: PUM1 PUF domain R8-VFR (Homo sapiens, UniProt Q14671 828-1176, N1122V;Y1123F;Q1126R)
# Sequence of PUM1 PUF domain R8-VFR (Q14671 828-1176 N1122V/Y1123F/Q1126R): as the sequence (Q14671 828-1176 C935P) above, with P108C, N295V, Y296F, Q299R counted along it
# Procedure, shortened: as §1
# [4] = target: PUM1 PUF domain R8-LFW (Homo sapiens, UniProt Q14671 828-1176, N1122L;Y1123F;Q1126W)
# Sequence of PUM1 PUF domain R8-LFW (Q14671 828-1176 N1122L/Y1123F/Q1126W): as the sequence (Q14671 828-1176 C935P) above, with P108C, N295L, Y296F, Q299W counted along it
# Procedure, shortened: as §1
# [5] = target: PUM1 PUF domain R5-KAV (Homo sapiens, UniProt Q14671 828-1176, C1007K;R1008A;Q1011V)
# Sequence of PUM1 PUF domain R5-KAV (Q14671 828-1176 C1007K/R1008A/Q1011V): as the sequence (Q14671 828-1176 C935P) above, with P108C, C180K, R181A, Q184V counted along it
# Procedure, shortened: as §1
# [6] = target: PUM1 PUF domain R1-TKR (Homo sapiens, UniProt Q14671 828-1176, S863T;R864K;Q867R)
# Sequence of PUM1 PUF domain R1-TKR (Q14671 828-1176 S863T/R864K/Q867R): as the sequence (Q14671 828-1176 C935P) above, with S36T, R37K, Q40R, P108C counted along it
# Procedure, shortened: as §1
# [7] = target: PUM1 PUF domain R4-PYR (Homo sapiens, UniProt Q14671 828-1176, N971P;H972Y;Q975R)
# Sequence of PUM1 PUF domain R4-PYR (Q14671 828-1176 N971P/H972Y/Q975R): as the sequence (Q14671 828-1176 C935P) above, with P108C, N144P, H145Y, Q148R counted along it
# Procedure, shortened: as §1
# [8] = target: PUM1 PUF domain R3-MYD (Homo sapiens, UniProt Q14671 828-1176, C935M;R936Y;Q939D)
# Sequence of PUM1 PUF domain R3-MYD (Q14671 828-1176 C935M/R936Y/Q939D): as the sequence (Q14671 828-1176 C935P) above, with P108M, R109Y, Q112D counted along it
# Procedure, shortened: as §1
# [9] = target: PUM1 PUF domain R3-SND (Homo sapiens, UniProt Q14671 828-1176, C935S;R936N;Q939D)
# Sequence of PUM1 PUF domain R3-SND (Q14671 828-1176 C935S/R936N/Q939D): as the sequence (Q14671 828-1176 C935P) above, with P108S, R109N, Q112D counted along it
# Procedure, shortened: as §1
# [10] = target: PUM1 PUF domain R1-TRK (Homo sapiens, UniProt Q14671 828-1176, S863T;Q867K)
# Sequence of PUM1 PUF domain R1-TRK (Q14671 828-1176 S863T/Q867K): as the sequence (Q14671 828-1176 C935P) above, with S36T, Q40K, P108C counted along it
# Procedure, shortened: as §1
# Sequence of PUM1 PUF domain R3-RVK (Q14671 828-1176 C935R/R936V/Q939K): as the sequence (Q14671 828-1176 C935P) above, with P108R, R109V, Q112K counted along it
sequence,measurement,setting,value
GGCUAGAACUAGUGGAUCCCCCGGCGCCCGGCGGCUCGAGCCCGGGUAAGUGUAAAUAGUCUGCAUGCCGCCGGGCGCCAUGCCUGCAGGUCGACUCUAGAAAACAUG,binding signal,[1],2.2 log2 enrichment (interaction score)
same,binding signal,[2],4.52 log2 enrichment (interaction score)
same,binding signal,[3],3.9 log2 enrichment (interaction score)
same,binding signal,[4],2.5 log2 enrichment (interaction score)
GGCUAGAACUAGUGGAUCCCCCGGCGCCCGGCGGCUCGAGCCCGGGUAAGUGUCAAUAGUCUGCAUGCCGCCGGGCGCCAUGCCUGCAGGUCGACUCUAGAAAACAUG,binding signal,[5],4 log2 enrichment (interaction score)
GGCUAGAACUAGUGGAUCCCCCGGCGCCCGGCGGCUCGAGCCCGGGUAAGUGUAAAUCGUCUGCAUGCCGCCGGGCGCCAUGCCUGCAGGUCGACUCUAGAAAACAUG,binding signal,[6],6.21 log2 enrichment (interaction score)
GGCUAGAACUAGUGGAUCCCCCGGCGCCCGGCGGCUCGAGCCCGGGUAAGUGUACAUAGUCUGCAUGCCGCCGGGCGCCAUGCCUGCAGGUCGACUCUAGAAAACAUG,binding signal,[7],5.23 log2 enrichment (interaction score)
GGCUAGAACUAGUGGAUCCCCCGGCGCCCGGCGGCUCGAGCCCGGGUAAGUGUAAUUAGUCUGCAUGCCGCCGGGCGCCAUGCCUGCAGGUCGACUCUAGAAAACAUG,binding signal,[1],5.35 log2 enrichment (interaction score)
same,binding signal,[8],2.42 log2 enrichment (interaction score)
GGCUAGAACUAGUGGAUCCCCCGGCGCCCGGCGGCUCGAGCCCGGGUAAGCGUAAAUAGUCUGCAUGCCGCCGGGCGCCAUGCCUGCAGGUCGACUCUAGAAAACAUG,binding signal,[3],4.1 log2 enrichment (interaction score)
same,binding signal,[4],2.4 log2 enrichment (interaction score)
GGCUAGAACUAGUGGAUCCCCCGGCGCCCGGCGGCUCGAGCCCGGGUAAGUGUAUAUAGUCUGCAUGCCGCCGGGCGCCAUGCCUGCAGGUCGACUCUAGAAAACAUG,binding signal,[7],7.09 log2 enrichment (interaction score)
GGCUAGAACUAGUGGAUCCCCCGGCGCCCGGCGGCUCGAGCCCGGGUAAGUGUAAGUAGUCUGCAUGCCGCCGGGCGCCAUGCCUGCAGGUCGACUCUAGAAAACAUG,binding signal,[1],2.53 log2 enrichment (interaction score)
same,binding signal,[9],5.25 log2 enrichment (interaction score)
GGCUAGAACUAGUGGAUCCCCCGGCGCCCGGCGGCUCGAGCCCGGGUAAGUGUAAAUUGUCUGCAUGCCGCCGGGCGCCAUGCCUGCAGGUCGACUCUAGAAAACAUG,binding signal,[10],3.04 log2 enrichment (interaction score)
same,binding signal,[6],1.37 log2 enrichment (interaction score)
